Assay results taken from publication PMC7862700, “An all-to-all approach to the identification of sequence-specific readers for epigenetic DNA modifications on cytosine”.

Assays:
Test in all cases: DAPPL (digital affinity profiling via proximity ligation, sequencing); 10 mM Tris-HCl pH 7.5, 50 mM NaCl, 1 mM DTT, 4% glycerol, room temperature, 30 min; GST-TFs on glutathione beads, 16-mer random dsDNA library, 0.1% formaldehyde crosslink after washing; high values mean tight binding
Details in all cases: protein: recombinant; tags: N-terminal GST; dsDNA, one strand shown
SPI1 = SPI1 (Homo sapiens, UniProt P17947 1-270)
Summary of the method: (§1)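 Binding signal is given per hexamer as its read frequency for a factor divided by its frequency in the tag-only sample. GST-fused human transcription factors were expressed in yeast, captured on glutathione beads, barcoded with DNA and pooled with that sample, then incubated with 200 nmole of a 16-mer random double-stranded DNA library in Tris/NaCl/DTT/glycerol buffer for 30 min at room temperature. The pools were then washed, crosslinked, proximity-ligated, amplified by PCR and sequenced on an Illumina NextSeq500.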

FEV = target: T1, FEV (Homo sapiens, UniProt Q99581 1-238)
T1 sequence: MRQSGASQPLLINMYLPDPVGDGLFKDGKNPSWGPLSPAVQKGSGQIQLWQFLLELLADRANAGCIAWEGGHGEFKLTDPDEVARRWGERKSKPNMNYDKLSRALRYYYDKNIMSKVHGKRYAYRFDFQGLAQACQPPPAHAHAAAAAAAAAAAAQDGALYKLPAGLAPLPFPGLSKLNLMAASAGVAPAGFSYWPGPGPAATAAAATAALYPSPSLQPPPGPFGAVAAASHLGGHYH
Summary of the method: as §1

ETV5 = ETV5 (Homo sapiens, UniProt P41161 1-510)
Summary of the method: as §1

ELF5 = target: T2, ELF5 (Homo sapiens, UniProt Q9UKW6-2 1-255)
T2 sequence: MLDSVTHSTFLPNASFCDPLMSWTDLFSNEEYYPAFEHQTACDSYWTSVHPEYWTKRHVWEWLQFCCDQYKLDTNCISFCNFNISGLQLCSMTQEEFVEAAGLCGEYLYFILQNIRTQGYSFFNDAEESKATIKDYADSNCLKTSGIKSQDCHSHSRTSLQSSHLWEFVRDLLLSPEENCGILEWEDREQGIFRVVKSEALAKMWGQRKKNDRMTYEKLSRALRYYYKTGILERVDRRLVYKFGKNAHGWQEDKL
Summary of the method: as §1

SPDEF = target: T3, SPDEF (Homo sapiens, UniProt O95238 1-335)
T3 sequence: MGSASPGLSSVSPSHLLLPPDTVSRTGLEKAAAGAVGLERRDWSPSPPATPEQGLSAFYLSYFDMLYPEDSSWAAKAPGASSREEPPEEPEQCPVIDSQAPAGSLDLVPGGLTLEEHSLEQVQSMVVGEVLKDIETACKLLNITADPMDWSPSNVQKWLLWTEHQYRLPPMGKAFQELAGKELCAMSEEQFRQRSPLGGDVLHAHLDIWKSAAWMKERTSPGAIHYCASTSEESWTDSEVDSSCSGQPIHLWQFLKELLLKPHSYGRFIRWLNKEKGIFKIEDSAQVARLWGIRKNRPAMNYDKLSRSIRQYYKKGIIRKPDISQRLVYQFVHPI
Summary of the method: as §1

CRX = CRX (Homo sapiens, UniProt O43186 1-299)
Summary of the method: as §1

Chain of ETV5 (P41161 whole entry): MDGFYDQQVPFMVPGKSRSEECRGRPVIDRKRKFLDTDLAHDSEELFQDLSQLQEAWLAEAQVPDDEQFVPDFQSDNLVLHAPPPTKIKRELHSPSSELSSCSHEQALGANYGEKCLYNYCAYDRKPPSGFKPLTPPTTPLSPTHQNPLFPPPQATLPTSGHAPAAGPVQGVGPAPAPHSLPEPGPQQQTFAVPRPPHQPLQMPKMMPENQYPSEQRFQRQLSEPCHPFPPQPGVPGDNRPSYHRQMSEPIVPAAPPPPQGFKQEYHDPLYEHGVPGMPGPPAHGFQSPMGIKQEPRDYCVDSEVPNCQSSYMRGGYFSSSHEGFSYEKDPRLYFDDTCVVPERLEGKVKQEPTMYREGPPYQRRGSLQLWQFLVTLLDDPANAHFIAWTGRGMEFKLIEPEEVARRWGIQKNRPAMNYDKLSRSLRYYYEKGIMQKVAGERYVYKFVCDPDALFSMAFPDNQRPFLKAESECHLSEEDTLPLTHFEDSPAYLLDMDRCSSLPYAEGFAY
Chain of CRX (O43186 whole entry): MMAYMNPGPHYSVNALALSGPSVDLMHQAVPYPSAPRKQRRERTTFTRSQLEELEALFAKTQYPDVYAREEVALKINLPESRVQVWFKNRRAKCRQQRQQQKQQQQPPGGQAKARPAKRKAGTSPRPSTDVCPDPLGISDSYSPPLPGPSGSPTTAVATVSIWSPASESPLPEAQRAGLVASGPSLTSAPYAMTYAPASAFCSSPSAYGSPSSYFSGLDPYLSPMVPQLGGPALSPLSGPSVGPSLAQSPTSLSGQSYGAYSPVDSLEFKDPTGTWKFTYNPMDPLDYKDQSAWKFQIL

Sequence | binding signal (SPI1) | binding signal (FEV) | binding signal (ETV5) | binding signal (ELF5) | binding signal (SPDEF) | binding signal (CRX)
CCACCG | 1.04 fold enrichment (6-mer frequency, TF over GST control) | 1.26 fold enrichment (6-mer frequency, TF over GST control) | 1 fold enrichment (6-mer frequency, TF over GST control) | 1.02 fold enrichment (6-mer frequency, TF over GST control) |  | 
CATAGT |  |  | 1.01 fold enrichment (6-mer frequency, TF over GST control) | 1 fold enrichment (6-mer frequency, TF over GST control) |  | 
AGCGGC |  |  | 1.03 fold enrichment (6-mer frequency, TF over GST control) |  |  | 
AACGCA | 1.06 fold enrichment (6-mer frequency, TF over GST control) | 1.11 fold enrichment (6-mer frequency, TF over GST control) | 1.09 fold enrichment (6-mer frequency, TF over GST control) | 1.04 fold enrichment (6-mer frequency, TF over GST control) | 1.05 fold enrichment (6-mer frequency, TF over GST control) | 
GCCCGG |  | 1.04 fold enrichment (6-mer frequency, TF over GST control) | 1.01 fold enrichment (6-mer frequency, TF over GST control) | 1.05 fold enrichment (6-mer frequency, TF over GST control) | 1.06 fold enrichment (6-mer frequency, TF over GST control) | 
AGCGTC | 1.06 fold enrichment (6-mer frequency, TF over GST control) | 1.04 fold enrichment (6-mer frequency, TF over GST control) | 1.04 fold enrichment (6-mer frequency, TF over GST control) | 1.04 fold enrichment (6-mer frequency, TF over GST control) | 1.08 fold enrichment (6-mer frequency, TF over GST control) | 
GGCAAT |  |  | 1 fold enrichment (6-mer frequency, TF over GST control) |  |  | 
CGAGGT |  |  | 1.01 fold enrichment (6-mer frequency, TF over GST control) |  |  | 
ATAGGC |  | 1.07 fold enrichment (6-mer frequency, TF over GST control) | 1.1 fold enrichment (6-mer frequency, TF over GST control) |  |  | 1.14 fold enrichment (6-mer frequency, TF over GST control)
ATCCGT |  | 1.1 fold enrichment (6-mer frequency, TF over GST control) | 1.05 fold enrichment (6-mer frequency, TF over GST control) | 1.17 fold enrichment (6-mer frequency, TF over GST control) | 1.41 fold enrichment (6-mer frequency, TF over GST control) | 1.08 fold enrichment (6-mer frequency, TF over GST control)
GTTGGT | 1.02 fold enrichment (6-mer frequency, TF over GST control) |  | 1.01 fold enrichment (6-mer frequency, TF over GST control) |  |  | 
GGACTT | 1.2 fold enrichment (6-mer frequency, TF over GST control) | 1.4 fold enrichment (6-mer frequency, TF over GST control) | 1.15 fold enrichment (6-mer frequency, TF over GST control) | 1.24 fold enrichment (6-mer frequency, TF over GST control) | 1.08 fold enrichment (6-mer frequency, TF over GST control) | 1.08 fold enrichment (6-mer frequency, TF over GST control)
GTGCCC | 1.07 fold enrichment (6-mer frequency, TF over GST control) | 1 fold enrichment (6-mer frequency, TF over GST control) | 1.08 fold enrichment (6-mer frequency, TF over GST control) |  |  | 
ATAGGG | 1.19 fold enrichment (6-mer frequency, TF over GST control) |  | 1.03 fold enrichment (6-mer frequency, TF over GST control) | 1.02 fold enrichment (6-mer frequency, TF over GST control) | 1.01 fold enrichment (6-mer frequency, TF over GST control) | 
GTGCCT | 1.15 fold enrichment (6-mer frequency, TF over GST control) |  | 1.07 fold enrichment (6-mer frequency, TF over GST control) |  | 1.02 fold enrichment (6-mer frequency, TF over GST control) | 
TATGAG |  |  | 1.02 fold enrichment (6-mer frequency, TF over GST control) |  | 1.01 fold enrichment (6-mer frequency, TF over GST control) | 1.1 fold enrichment (6-mer frequency, TF over GST control)
GGGTAT |  |  | 1.02 fold enrichment (6-mer frequency, TF over GST control) |  |  | 
CAGTTC | 1.08 fold enrichment (6-mer frequency, TF over GST control) |  | 1.04 fold enrichment (6-mer frequency, TF over GST control) | 1 fold enrichment (6-mer frequency, TF over GST control) |  | 
GGCTAT | 1.03 fold enrichment (6-mer frequency, TF over GST control) | 1.06 fold enrichment (6-mer frequency, TF over GST control) | 1 fold enrichment (6-mer frequency, TF over GST control) | 1.02 fold enrichment (6-mer frequency, TF over GST control) | 1.05 fold enrichment (6-mer frequency, TF over GST control) | 
AGTCCT | 1.2 fold enrichment (6-mer frequency, TF over GST control) |  | 1.05 fold enrichment (6-mer frequency, TF over GST control) | 1.17 fold enrichment (6-mer frequency, TF over GST control) | 1.02 fold enrichment (6-mer frequency, TF over GST control) | 
GTACCA | 1.11 fold enrichment (6-mer frequency, TF over GST control) | 1.01 fold enrichment (6-mer frequency, TF over GST control) | 1.07 fold enrichment (6-mer frequency, TF over GST control) |  | 1 fold enrichment (6-mer frequency, TF over GST control) | 
GTCCGG |  | 1.15 fold enrichment (6-mer frequency, TF over GST control) | 1.01 fold enrichment (6-mer frequency, TF over GST control) | 1.06 fold enrichment (6-mer frequency, TF over GST control) | 1.18 fold enrichment (6-mer frequency, TF over GST control) | 
AAACAG | 1.13 fold enrichment (6-mer frequency, TF over GST control) |  | 1.07 fold enrichment (6-mer frequency, TF over GST control) | 1.03 fold enrichment (6-mer frequency, TF over GST control) |  | 
GGATAC |  |  | 1.01 fold enrichment (6-mer frequency, TF over GST control) | 1.02 fold enrichment (6-mer frequency, TF over GST control) | 1.43 fold enrichment (6-mer frequency, TF over GST control) | 
GAAACC |  | 1.08 fold enrichment (6-mer frequency, TF over GST control) | 1.05 fold enrichment (6-mer frequency, TF over GST control) | 1.03 fold enrichment (6-mer frequency, TF over GST control) |  | 
CATAGC |  |  | 1.01 fold enrichment (6-mer frequency, TF over GST control) |  |  | 
CGGCAA |  |  | 1.02 fold enrichment (6-mer frequency, TF over GST control) |  |  | 
AGTACC | 1.03 fold enrichment (6-mer frequency, TF over GST control) |  | 1.04 fold enrichment (6-mer frequency, TF over GST control) | 1.02 fold enrichment (6-mer frequency, TF over GST control) | 1.01 fold enrichment (6-mer frequency, TF over GST control) | 
